We go through 43 molecules from PubChem BioAssay (NCATS).

Experiment [1] in a line: qHTS of pediatric cancer cell lines to identify multiple opportunities for drug repurposing: Confirmatory screen for SJ-GBM2 cells (AID 1347116). Note: potency is the fitted concentration of half-maximal effect; nearly all actives have a fitted effect of over 60% in size. Summed up: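 Viability measured as metabolically active cells via CellTiter-Glo luminescence following 48 hours of compound exposure, 11-point dilutions in confirmatory testing. 500-1,000 cells/well plated 5 hours before dosing; controls were DMSO and 2.3 µM bortezomib.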

Experiment [2] can be described thus: qHTS of pediatric cancer cell lines to identify multiple opportunities for drug repurposing: Confirmatory screen for BT-37 cells (AID 1347117). Note: nearly all actives have a fitted effect of over 55% in size. Note: potency is the fitted concentration of half-maximal effect. Put shortly:
(§1)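 Viability after 48 h compound treatment at 37C, 500-1,000 cells/well, read as ATP luminescence with CellTiter-Glo. Primary screens used 11-point (MIPE, 0.78 nM-46 µM) or 8-point (NPC, 0.59 nM-46 µM) final concentrations; follow-up screens used 11-point dilutions.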

Experiment [3] can be described thus: qHTS of pediatric cancer cell lines to identify multiple opportunities for drug repurposing: Confirmatory screen for TC32 cells (AID 1347118).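 Note: potency is the fitted concentration of half-maximal effect; cells exposed to compound for 48 h before the read; nearly all actives have a fitted effect of over 65% in size.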 Put shortly:
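TC32 cells, 500-1,000/well in growth medium, compound-treated 48 h at 37 °C; viability from CellTiter-Glo luminescence. Primary screen: MIPE 11-point (0.78 nM–46 µM final), NPC 8-point (0.59 nM–46 µM final); confirmatory at 11-point dilutions.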

Experiment [4] in a line: qHTS of pediatric cancer cell lines to identify multiple opportunities for drug repurposing: Confirmatory screen for control Hh wild type fibroblast cells (AID 1347121). Note: nearly all actives have a fitted effect of over 70% in size. Summed up: as §1
Experiment [5] is described as follows: qHTS of pediatric cancer cell lines to identify multiple opportunities for drug repurposing: Confirmatory screen for U-2 OS cells (AID 1347122). Note: potency is the fitted concentration of half-maximal effect; nearly all actives have a fitted effect of over 65% in size. Put shortly: as §1
Experiment [6] can be described thus: qHTS of pediatric cancer cell lines to identify multiple opportunities for drug repurposing: Confirmatory screen for Rh41 cells (AID 1347123).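 Note: potency is the fitted concentration of half-maximal effect; 48 h compound exposure; nearly all actives have a fitted effect of over 60% in size.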 Put shortly:
as §1

Experiment [7] is described as follows: qHTS of pediatric cancer cell lines to identify multiple opportunities for drug repurposing: Confirmatory screen for Saos-2 cells (AID 1347127). Note: potency is the fitted concentration of half-maximal effect; nearly all actives have a fitted effect of over 60% in size. Summed up: as §1
Experiment [8] in a line: qHTS of pediatric cancer cell lines to identify multiple opportunities for drug repurposing: Confirmatory screen for OHS-50 cells (AID 1347128).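 Note: potency is the fitted concentration of half-maximal effect; compound exposure lasted 48 h at 37 degrees C; nearly all actives have a fitted effect of over 55% in size.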 Summed up: as §1
Experiment [9] deals with Zika virus NS2B-NS3 protease. The experiment is described as follows: Primary screen GU AMC qHTS for Zika virus inhibitors (AID 1347154). Note: nearly all actives have a fitted effect of over 70% in size. Note: potency is the fitted concentration of half-maximal effect. Put shortly: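 Unlinked Zika NS2B hydrophilic domain–NS3 protease complex at 25 nM in 10 mM Tris-HCl pH 8.0, 0.01% Tween 20, with an AMC peptide substrate. Fluorescence change (340/450 nm) over 15 min at room temperature, normalized to controls, fitted to 4-parameter Hill.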

Experiment [10] is described as follows: qHTS of pediatric cancer cell lines to identify multiple opportunities for drug repurposing: Confirmatory screen for NB-EBc1 cells (AID 1347115).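 Note: cells exposed to compound for 48 h before the viability read; nearly all actives have a fitted effect of over 45% in size.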 Put shortly: as §1
Experiment [11] can be described thus: qHTS of pediatric cancer cell lines to identify multiple opportunities for drug repurposing: Confirmatory screen for RD cells (AID 1347124).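 Note: cells exposed to compound for 48 h before viability readout; nearly all actives have a fitted effect of over 65% in size.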 Note: potency is the fitted concentration of half-maximal effect. Put shortly: as §1
A short description of experiment [12]: qHTS of pediatric cancer cell lines to identify multiple opportunities for drug repurposing: Confirmatory screen for Rh18 cells (AID 1347125). Note: nearly all actives have a fitted effect of over 55% in size. Put shortly: as §1
Experiment [13] deals with N-terminal Xaa-Pro-Lys N-methyltransferase 1 (Homo sapiens) (UniProt Q9BV86). In words: qHTS Assay for Inhibitors of N-terminal methyltransferase 1 (NTMT1): LOPAC validation of the NTMT1 SAHH-coupled ThioGlo3 Assay (AID 1347143).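 Note: SAH from peptide methylation measured as thiol fluorescence via SAHH coupling and ThioGlo3; nearly all actives have a fitted effect of over 70% in size.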 Note: potency is the fitted concentration of half-maximal effect. Summed up: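 Recombinant human NTMT1 (125nM) was pre-incubated 1 min at room temperature with compounds over a concentration range, then a mix of 100uM SAM, 10uM SAHH and 15uM ThioGlo3 (concentrations in added reagent) was added. ThioGlo3 fluorescence (ex 340/em 450nm) after 30 min was normalized to the initial reading.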
Chain of N-terminal Xaa-Pro-Lys N-methyltransferase 1 (Homo sapiens) (Q9BV86 whole entry, looked up): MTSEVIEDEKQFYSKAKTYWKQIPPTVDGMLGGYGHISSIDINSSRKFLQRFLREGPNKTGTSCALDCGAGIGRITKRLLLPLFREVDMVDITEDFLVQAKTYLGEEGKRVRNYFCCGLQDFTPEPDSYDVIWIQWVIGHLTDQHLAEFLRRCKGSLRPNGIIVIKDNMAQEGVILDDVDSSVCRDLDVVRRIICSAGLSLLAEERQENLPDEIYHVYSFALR

Experiment [14] deals with Furin (Homo sapiens) (UniProt P09958). The experiment is described as follows: Furin counterscreen qHTS for Zika virus inhibitors (AID 1347149). Note: nearly all actives have a fitted effect of over 70% in size. Note: potency is the fitted concentration of half-maximal effect. Put shortly: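 Fluorogenic cleavage of BOC-RVRR-AMC (2 microM final, Km ~15 µM) was monitored (ex 340, em 450 nm) at 37C after 15 min RT preincubation of 5 nM furin with compounds in HEPES pH 7.0 buffer with CaCl2 and Triton X-100. Percent inhibition was fitted to a 4-parameter Hill curve.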
Chain of Furin (Homo sapiens) (P09958 whole entry, looked up): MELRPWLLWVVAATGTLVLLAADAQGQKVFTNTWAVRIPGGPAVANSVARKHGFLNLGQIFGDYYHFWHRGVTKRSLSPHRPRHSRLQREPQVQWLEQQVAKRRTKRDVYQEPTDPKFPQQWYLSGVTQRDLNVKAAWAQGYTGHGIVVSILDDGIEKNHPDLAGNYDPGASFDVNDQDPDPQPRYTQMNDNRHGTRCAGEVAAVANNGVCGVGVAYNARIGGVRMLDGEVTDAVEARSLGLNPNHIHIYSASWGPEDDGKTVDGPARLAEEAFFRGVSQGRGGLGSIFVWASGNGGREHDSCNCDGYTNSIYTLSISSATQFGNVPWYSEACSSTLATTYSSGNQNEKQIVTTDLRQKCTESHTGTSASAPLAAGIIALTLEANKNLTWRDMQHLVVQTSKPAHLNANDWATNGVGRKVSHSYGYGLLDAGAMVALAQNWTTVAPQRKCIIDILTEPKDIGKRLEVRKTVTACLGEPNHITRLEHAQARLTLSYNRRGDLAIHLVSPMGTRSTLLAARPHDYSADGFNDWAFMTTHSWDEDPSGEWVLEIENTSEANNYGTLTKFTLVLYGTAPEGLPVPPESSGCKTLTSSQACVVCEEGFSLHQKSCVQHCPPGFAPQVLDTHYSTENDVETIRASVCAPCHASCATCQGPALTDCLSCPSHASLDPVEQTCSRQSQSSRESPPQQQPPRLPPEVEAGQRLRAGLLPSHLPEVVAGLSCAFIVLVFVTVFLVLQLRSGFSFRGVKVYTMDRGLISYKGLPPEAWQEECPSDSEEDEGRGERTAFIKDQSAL

Experiment [15] deals with Zika virus NS2B-NS3 protease (unlinked). In words: Optimization of GU AMC qHTS for Zika virus inhibitors: Unlinked NS2B-NS3 protease assay (AID 1347151). Note: series mostly up to about 52 µM; nearly all actives have a fitted effect of over 80% in size. Put shortly: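 In this qHTS, compounds acted on 25 nM unlinked Zika NS2B–NS3 in pH 8.0 Tris/Tween buffer. Cleavage of an AMC peptide ran 15 min at room temperature, to about 20% conversion.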
For experiment [16], the system named is Zika virus NS2B-NS3 protease (linked construct). The experiment is described as follows: Confirmatory screen NINDS AMC qHTS for Zika virus inhibitors (AID 1347152). Note: nearly all actives have a fitted effect of over 70% in size. Note: potency is the fitted concentration of half-maximal effect. Put shortly: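 Concentration-response confirmation used the NINDS linked protease (NS2B hydrophilic domain joined to NS3 protease domain), 1 nM, with a 15-min compound preincubation. Substrate, Nle-KRR-AMC at 10 microM, was read by UV fluorescence before and after 15 min.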

In experiment [17] the test system is Zika virus NS2B-NS3 protease (unlinked complex). In words: Confirmatory screen GU AMC qHTS for Zika virus inhibitors (AID 1347153). Note: nearly all actives have a fitted effect of over 70% in size. Put shortly: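 Unlinked NS2B-NS3 complex (25 nM) in 10 mM Tris-HCl pH 8.0, 0.01% Tween 20 preincubated 15 min with compound, then 10 microM Bz-Nle-KRR-AMC (Km 18.3 µM). Fluorescence change over 15 min, normalized, Hill-fitted.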

Records with an inconclusive call do not appear. Calls of active or inactive are those of the source. Calls come from the whole dose curve; as a rule, active = well fitted curve in the direction sought with a large enough effect; inconclusive = small, poorly fitted or top-dose-only effect, or another doubt; inactive = no such curve, though single readings can be large; an effect the other way counts as inactive or inconclusive.

Regarding `COc1ccc2c(c1)CN(C)CC2c1ccc(Cl)c(Cl)c1` (centres undefined), the Potency in experiment [1] is 1.47 µM (active); in experiment [2], 23.3 µM (active); in experiment [3], 6.57 µM (active); in experiment [5] it was 20.8 µM (active); in [6], 18.5 µM (active); in [7], 23.3 µM (active). For the same molecule, in experiment [8], the Potency is 23.3 µM (active). Moreover, the Potency entry in experiment [4] and in experiment [9] was “inactive” each time.
Turning to `O=C(N[C@H]1CN2CCC1CC2)c1ccc(Cl)cc1`, the Potency entry in experiment [10], in experiment [2], in experiment [4], in [12], in experiment [13] and in experiment [9] was “inactive” each time. Further, the Potency is 0.585 µM (active) in experiment [1], 1.65 µM (active) in experiment [3], 0.414 µM (active) in [11] and 10.4 µM (active) in [8].
As to `CC(=Cc1csc(C)n1)[C@@H]1C[C@H]2O[C@]2(C)CCC[C@H](C)[C@@H](O)[C@@H](C)C(=O)C(C)(C)[C@@H](O)CC(=O)O1`, the Potency in experiment [3] is 0.0037 µM (active); in experiment [7] it was 0.0131 µM (active).
On to `S=C(SSC(=S)N1CCCCC1)N1CCCCC1`, for which, in [3], the Potency is 2.61 µM (active).
As to `CO[C@H]1CCC(O[C@H]2C[C@H]([C@]3(C)CC[C@]4(C[C@H](O)[C@@H](C)[C@@H]([C@@H](C)C=C(C)C(=O)[C@H](C)C[C@H](C)C(=O)O)O4)O3)O[C@]3(O[C@@H]([C@H]4O[C@@](O)(CO)[C@H](C)C[C@H]4C)C[C@H]3C)[C@H]2C)O[C@H]1C` (some centres undefined), the Potency entry in [11] is “inactive”.
`O=[N+]([O-])c1c(Cl)c(Cl)cc(Cl)c1Cl`: the Potency entry in [11], in experiment [12] and in experiment [14] was “inactive” throughout.
In the case of `CC=C(C)C(=O)N[C@@H](c1ccccc1)[C@@H](O)C(=O)O[C@H]1C[C@@]2(O)[C@@H](OC(=O)c3ccccc3)[C@@H]3[C@]4(OC(C)=O)CO[C@@H]4C[C@H](O)[C@@]3(C)C(=O)[C@H](OC(C)=O)C(=C1C)C2(C)C`, the Potency result in experiment [12] is “inactive”. The Potency in [7] is 0.0414 µM (active).
For the molecule `C=CCN1CC[C@]23CCCCC2[C@H]1Cc1ccc(O)cc13` (some centres undefined), in [14], the Potency result is “inactive”.
Take `CN[C@@H]1Cc2cccc3[nH]c(=O)n(c23)C1`: in experiment [9], the Potency entry is “inactive”.
Turning to `NC(=NCCC[C@H](N)C(=O)O)N[N+](=O)[O-]`, the Potency result in experiment [13] and in [9] was “inactive” throughout.
For `COC(=O)c1cncn1C(C)c1ccccc1` (centres undefined), the Potency result in experiment [9] is “inactive”.
`OCCCBr`: in [9], the Potency entry is “inactive”.
Take `CC(=O)NCCc1c[nH]c2ccccc12`: the Potency result in [13] and in [9] was “inactive” in each case.
Consider `NC(CP(=O)(O)O)C(=O)O` (centres undefined), for which the Potency result in experiment [13] and in experiment [9] was “inactive” each time.
Consider `O=C(O)c1cc(Oc2ccc(C(F)(F)F)cc2Cl)ccc1[N+](=O)[O-]`, for which the Potency result in experiment [14] and in experiment [9] was “inactive” in each case.
Take `NC1CCc2cc(O)c(O)cc2C1` (centres undefined): the Potency in experiment [13] is 22.4 µM (active). Further, the Potency result in [9] is “inactive”.
`CCC1(CCC(C)C)C(=O)NC(=O)NC1=O`: in experiment [9], the Potency entry is “inactive”.
Turning to `NCc1cc(=O)[nH]o1`, the Potency entry in experiment [13] and in experiment [9] was “inactive” each time.
On to `CCNC(=O)C[C@@H]1N=C(c2ccc(Cl)cc2)c2cc(OC)ccc2-n2c(C)nnc21`, for which, in [9], the Potency entry is “inactive”.
In the case of `NCCc1c[nH]c2ccccc12`, the Potency entry in experiment [13] and in [9] was “inactive” each time.
In the case of `NCCc1c[nH]c2ccc(O)cc12`, the Potency entry in experiment [15] and in experiment [9] was “inactive” in each case.
Consider `NC1CC1c1ccccc1` (centres undefined), for which the Potency result in experiment [13] and in experiment [9] was “inactive” throughout.
Take `C/C=C(/C)C(=O)O[C@H]1C(C)=C2[C@H]([C@@H]1OC(=O)CCCCCCC)[C@@](C)(OC(C)=O)C[C@H](OC(=O)CCC)[C@@]1(O)[C@H]2OC(=O)[C@@]1(C)O`: the Potency entry in experiment [13] and in [9] was “inactive” throughout.
Consider `CC[C@@H](C(N)=O)N1CCCC1=O`, for which the Potency entry in experiment [13] and in [9] was “inactive” each time.
Take `Cc1nccc2c1[nH]c1ccccc12`: the results for the Potency in experiment [13] and in [9] were 79.4 µM (active) and 26.7 µM (active), respectively.
With `O=S(=O)(O)C(F)(F)C(F)(F)C(F)(F)C(F)(F)F`, the Potency result in experiment [9] is “inactive”.
As for `C#CCOC(=O)C1=CCCN(C)C1`, the Potency result in [13] and in experiment [9] was “inactive” throughout.
With `S=C(NC1CCCCC1)N1CCC(c2cnc[nH]2)CC1`, the Potency result in [13] and in [9] was “inactive” each time.
For `CC(C)Oc1cccnc1N(C)C1CCN(Cc2ccccc2)CC1`, in [13], the Potency was 56.2 µM (active). Besides, the Potency result in [16] was “inactive”. The call in experiment [17] was inactive.
`c1cc2ccc3cccc4ccc(c1)c2c34`: the Potency in experiment [9] was 17.3 µM (active).
`C[N+](C)(C)CC(=O)O`: in experiment [15], the Potency result is “inactive”.
As to `O=C1C=CC[C@@H]2[C@H]3CCCN4CCC[C@@H](CN12)[C@@H]34`, in [9], the Potency entry is “inactive”.
`CC(=O)N(C)c1cccc(-c2ccnc3c(C(=O)c4cccs4)cnn23)c1`: the results for the Potency in experiment [14], in experiment [16] and in [9] were 24.1 µM (active), 24.1 µM (active) and 21.5 µM (active), respectively.
Consider `NC1=NC(=O)N2CC12` (centres undefined), for which the Potency result in [9] was “inactive”.
The same measure, in the same setting: the value for `O=[N+]([O-])c1cc([N+](=O)[O-])c2ccccc2c1` was “inactive”.
Regarding `CCCN(CCC)C1CCc2ccc(O)cc2C1` (centres undefined), the Potency entry in experiment [13] and in [9] was “inactive” throughout.
On to `O=C(Cc1ccc(Cl)c(Cl)c1)N1CCCCC1CN1CCCC1` (centres undefined), for which the Potency result in [13] and in [9] was “inactive” in each case.
On to `Nc1c(Cl)c(Cl)c(Cl)c(Cl)c1Cl`, for which the Potency result in [14] and in experiment [9] was “inactive” in each case.
With `O=C(O)Cc1cnc[nH]1`, the Potency result in experiment [13] and in experiment [9] was “inactive” in each case.
Consider `O=C1CCCN1CC#CCN1CCCC1`, for which the Potency result in experiment [13] and in experiment [9] was “inactive” throughout.
Take `CCN(CC)C(=O)c1ccc(C2=CC3(CCNCC3)Oc3cccc(O)c32)cc1`: the Potency entry in experiment [9] was “inactive”.
On to `C[C@@H](N)Cc1cnc[nH]1`, for which the Potency entry in [13] and in [9] was “inactive” in each case.
With `CCCN(CCC)[C@@H]1CCc2ccc(O)cc2C1`, the Potency result in experiment [13] and in experiment [9] was “inactive” throughout.
